# Data reported in PubChem BioAssay (NCATS).
# Records with an inconclusive call do not appear. Entries that show only a call come without a potency. Active and inactive are the calls of the source. Unless noted, calls come from the whole dose curve; as a rule, active = well fitted inhibition curve with a large enough effect; inconclusive = small, poorly fitted or top-dose-only effect; inactive = flat fitted curve, though single readings scatter. Peptide text beside a SMILES is read from it.
# System: not listed separately
# Assay: qHTS for Inhibitors of the Functional Ribonucleoprotein Complex (vRNP) of Lassa (LASV) Arenavirus: LASV Primary Screen - GLuc reporter signal (AID 1347082; calls by dose curve; tested in HEK293 reporter line; note: nearly all actives have a fitted effect of over 60% in size)
# Settings: LASV minigenome vRNP, Gaussia luciferase reporter; series mostly up to 57.5 µM
row,Compound,Potency
1,COC(=O)N[C@H](C(=O)N1CCC[C@@H]1c1ncc(-c2ccc(-c3ccc(-c4cnc([C@@H]5CCCN5C(=O)[C@@H](NC(=O)OC)C(C)C)[nH]4)cc3)cc2)[nH]1)C(C)C,inactive
2,CCNC(=O)Nc1ccc2ncc(Nc3ccc(C)cc3)nc2n1,inactive
3,CN(C)c1ccccc1CN1CCCN(Cc2ccccc2N(C)C)C1c1ccncc1,inactive

# System: not listed separately
# Assay: qHTS for Inhibitors of the Functional Ribonucleoprotein Complex (vRNP) of Lassa (LASV) Arenavirus: Viability assay - alamar blue signal for LASV Primary Screen (AID 1347083; calls by dose curve; tested in HEK293 reporter line; note: nearly all actives have a fitted effect of over 80% in size; note: potency is the fitted concentration of half-maximal effect)
# Settings: cell viability, alamar blue fluorescence (LASV minigenome counter-screen); series mostly up to 57.5 µM
row,Compound,Potency
1,COC(=O)N[C@H](C(=O)N1CCC[C@@H]1c1ncc(-c2ccc(-c3ccc(-c4cnc([C@@H]5CCCN5C(=O)[C@@H](NC(=O)OC)C(C)C)[nH]4)cc3)cc2)[nH]1)C(C)C,inactive
2,CCNC(=O)Nc1ccc2ncc(Nc3ccc(C)cc3)nc2n1,2170 nM (active)
3,CN(C)c1ccccc1CN1CCCN(Cc2ccccc2N(C)C)C1c1ccncc1,inactive

# System: CRL-7250
# Assay: qHTS assay to identify novel small-molecules to repurpose for Merkel cell carcinoma treatment (AID 1296009); note: nearly all actives have a fitted effect of over 60% in size
# Settings: MCC and control cell lines, CellTiter-Glo viability, 72 h; series mostly up to 92 µM
# Summary of the method: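 Cells were incubated with compound for 72 hr at 37 degree celsius before CellTiter-Glo addition. Luminescence was normalized with no-cell wells as full cytotoxicity and DMSO as baseline.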
Compound,Potency,outcome
O=C(OC[C@@]1(O)CO[C@@H](O[C@H]2[C@H](Oc3ccc(O)cc3)O[C@H](CO)[C@@H](O)[C@@H]2O)[C@@H]1O)c1ccc(O)cc1,inactive,–
CSCC1OC(n2cnc3c(N)ncnc32)C(O)C1O (stereo not drawn),inactive,–
C=C1C(=O)OC2CC(C)=C(C(C)CCCO)C(O)C12 (stereo not drawn),inactive,–
NCCOCCOCCNC(=O)Cc1ccc(Nc2nc(NCc3ccc(F)cc3)nc(NCC3CCCCC3)n2)cc1,inactive,–
O[C@@](Cc1ncc(CC2(C(F)(F)F)CC2)[nH]1)(c1ccc(-n2cccn2)cc1)C(F)(F)F,inactive,–
CC1(C)CCCC2(C)C=C(C(=O)O)C(O)CC12 (stereo not drawn),inactive,–
COC(=O)C1=C[C@@H](O)[C@@H](O)[C@H](O[C@@H]2O[C@H](COC(=O)/C=C/c3ccccc3)[C@@H](O)[C@H](O)[C@H]2O)C1,inactive,–
CC1(C)CCCC2(C)C1C(O)C=C(CO)C2(O)CO (stereo not drawn),inactive,–
C[C@@H](O)[C@H](N)C(=O)N1CCC[C@H]1C(=O)N1CCC[C@H]1C(=O)N[C@H](C(N)=O)[C@@H](C)O (H-TPPT-NH2),–,inactive [at 9.27 µM]
COC(=O)N[C@H](C(=O)N1CCC[C@@H]1c1ncc(-c2ccc(-c3ccc(-c4cnc([C@@H]5CCCN5C(=O)[C@@H](NC(=O)OC)C(C)C)[nH]4)cc3)cc2)[nH]1)C(C)C,inactive,–
CC(=O)O[C@@H]1CC2C(/C=C(\C)C(=O)[C@@]3(O)C[C@@H](C)[C@H](OC(=O)c4ccccc4)C3/C=C/1C)C2(C)C (stereo partly drawn),inactive,–
Cc1cc(CO)c(O)c(C(=O)CC2CC(=O)NC(=O)C2)c1,inactive,–
COc1cc(Br)c(S(=O)(=O)Nc2ccc(Cl)c(O[C@@H]3CCN(C)C3)c2)cc1OC,inactive,–
COc1cccc2c1CCC[C@H]2CN(C)CCc1ccc2ccoc2c1,inactive,–
CC(NCc1ccc(OCc2cccc(F)c2)cc1)C(N)=O (stereo not drawn),inactive,–
COC(=O)/C=C/C=C/C(=O)OC1C=C2COC(=O)C2(O)C2(C)CCCC(C)(C)C12 (stereo not drawn),inactive,–
NC1(c2ccc(NC(=O)c3ccnc(-c4cc(C(=O)O)ccn4)c3)cc2)CC1,inactive,–
COc1c2c(c(C)c3c1C(=O)OC3)OC1(C)CC(O)C34OC(OC)(CCC3(C)C1C2)OC4(C)CO (stereo not drawn),inactive,–
CC1(CO)CC[C@]2(C(=O)O[C@@H]3O[C@H](CO)[C@@H](O)[C@H](O)[C@H]3O)CC[C@]3(C)C(=CCC4[C@@]5(C)C[C@H](O)[C@H](O[C@@H]6OC[C@@H](O)[C@H](O)[C@H]6O)[C@@](C)(CO)C5CC[C@]43C)C2C1 (stereo partly drawn),–,inactive [at 9.27 µM]
C=C1CCC2C(C)(COC3OC(COC(=O)CC(=O)O)C(O)C(O)C3O)CCCC2(C)C1CCC1=CCOC1=O (stereo not drawn),inactive,–
Cc1c(C)c(NCC(=O)N(C)C2CCN(Cc3ccc(C(N)=O)cc3)CC2)c(C)c(C)c1N,inactive,–
CC1(C)CC[C@]2(C(=O)O[C@@H]3O[C@H](CO)[C@@H](O)[C@H](O)[C@H]3O)CC[C@]3(C)C(=CCC4[C@@]5(C)C[C@@H](O)[C@H](O)[C@](C)(C=O)C5CC[C@]43C)[C@@H]2[C@@H]1O (stereo partly drawn),inactive,–
NC(Cc1c[nH]c2ccccc12)C(=O)NC(CCC(=O)O)C(=O)O (stereo not drawn),inactive,–
C=CC(C)(CC/C=C(\C)C(=O)OC)OC1OC(COC(=O)CC(C)(O)CC(=O)O)C(OC2OC(CO)C(O)C(O)C2O)C(O)C1O (stereo not drawn),inactive,–
O=c1ccn(C2OC(CO)C(O)C2O)c(=O)[nH]1 (stereo not drawn),inactive,–
CC[C@H](NC(=O)c1c(O)c(-c2ccccc2)nc2ccccc12)c1ccccc1,inactive,–
CCNC(=O)Nc1ccc2ncc(Nc3ccc(C)cc3)nc2n1,inactive,–
